# Reference: PubChem BioAssay (NCATS)
# Inconclusive results are not listed. Values without a mark were called inactive. Calls of active or inactive are those of the source. Calls follow the shape of the dose curve; as a rule, active = well fitted inhibition curve with a large enough effect; inconclusive = small, poorly fitted or top-dose-only effect; inactive = flat fitted curve, though single readings scatter.
# Target: Lysine-specific demethylase 5B (Homo sapiens) (UniProt Q9UGL1)
# Assay: Optimization screen for KDM5B Histone Demethylases FDH coupled qHTS against the LOPAC library (AID 1347166); also: 0% is about no effect
# Conditions: KDM5B demethylation, FDH-coupled NADH fluorescence (FDH is formaldehyde dehydrogenase); series mostly up to 57.5 µM; activity, negative = inhibition: at the top concentration
# Description: Assay Submitter (PI): Qin Yan, Ph.D. (Yale University) and Xiaodong Cheng, Ph.D. (MD Anderson)
# This project was funded as part of the NCI NEXT Program and Chemical Biology Consortium (CBC)
# The histone demethylases, KDM5A and KDM5B catalyze the demethylation of lysine 4 on histone H3 (H3K4me3/2). They
# are overexpressed in a variety of cancers and have been implicated in cancer cell growth, metastasis, drug resistance, and tumor growth. KDM5A is amplified and overexpressed in breast and gastric cancer; and is translocated in leukemia. While KDM5B is highly expressed in human mammary tumors and breast cancer cell lines, but not in normal adult breast tissue. Moreover, knockdown of KDM5B leads to upregulation of tumor suppressor genes, including BRCA1. The goal of this project is to employ qHTS to identify selective small molecule inhibitors of KDM5A/B demethylase activity to better understand the role of KDM5 in cancer and to develop novel therapies.
# We employed an FDH-coupled assay previously reported by Sakurai et al. to monitor in vitro KDM5 demethylase activity. Compounds showing dose response inhibition are re-acquired, validated, and tested for non-specific interference with the formaldehyde dehydrogenase (FDH) counterscreen. True inhibitors are validated using an AlphaLisa secondary screen, which employs an H3K4(me2-1)-specific antibody to monitor demethylation of a biotin-tagged H3K4(me3) peptide substrate. Inhibitors are profiled against KDM4A and KDM6A AlphaLisa counterscreens to determine level of demethylase specificity; and against the TruHits counterscreen to eliminate non-specific inhibitory activity on the AlphaLISA detection method. Selective inhibitors identified from the primary and secondary screening are tested in cells using immunofluorescence to monitor global H3K4 tri-methylation as a measure of KDM5A/B inhibition. This assay is run against the NCGC Lopac collection of about 1,200 compounds to evaluate its amenability to quantitative High Throughput Screening (qHTS) platform.
# Early Translation Branch (ETB)
# National Center for Advancing Translational Sciences (NCATS), Rockville, MD
# National Institute of Health (NIH), Bethesda, Maryland
# [1] Sakurai, M et al. A miniaturized screen for inhibitors of Jumonji histone demethylases. Mol Biosyst. 2010 Feb;6(2):357-64. doi: 10.1039/b912993f. Epub 2009 Oct 8.
# 1536-well Black, solid bottom, medium binding assay plate is purchased from Greiner Bio-one. The enzymes (KDM5B) and substrate (H3K4me3/2) are provided by the principal investigators. The buffer for this assay is composed of 50mM HEPES at pH 7.5 with 0.01% Tween-20.
# FDH coupled qHTS protocol:
# Three microliter enzyme mix (buffer + 200nM KDM5BDeltaAP final concentration) is dispensed into the assay plate using the BioRAPTR Flying Reagent Dispenser (FRD; Beckton-Dickenson). Compound (at various final concentration) and control solution is pin transferred to the assay plate using the Kalypsys 1536-pin tool apparatus. The assay plate is incubated for 10 min at room temperature followed by addition of 1uL substrate mix (buffer + 100uM ascorbic acid, 50uM ferrous ammonium sulfate, 12.5uM H3K4Me3, 25uM a-ketoglutarate, 0.25 mM NAD+, 0.25 U/mL formaldehyde dehydrogenase using the FRD yielding a total reaction volume of 4 uL. Initial fluorescence (Read1) is detected using the PerkinElmer ViewLux plate reader equipped with 340 nm excitation and 450 nm emission filters. The final fluorescence (Read2) signal is obtained after 30 min of room temperature incubation. Delta RFU is calculated (Read2 - Read1) and is used to generated dose response curves
# Lysine-specific demethylase 5B (Homo sapiens), sequence (Q9UGL1 whole entry, looked up): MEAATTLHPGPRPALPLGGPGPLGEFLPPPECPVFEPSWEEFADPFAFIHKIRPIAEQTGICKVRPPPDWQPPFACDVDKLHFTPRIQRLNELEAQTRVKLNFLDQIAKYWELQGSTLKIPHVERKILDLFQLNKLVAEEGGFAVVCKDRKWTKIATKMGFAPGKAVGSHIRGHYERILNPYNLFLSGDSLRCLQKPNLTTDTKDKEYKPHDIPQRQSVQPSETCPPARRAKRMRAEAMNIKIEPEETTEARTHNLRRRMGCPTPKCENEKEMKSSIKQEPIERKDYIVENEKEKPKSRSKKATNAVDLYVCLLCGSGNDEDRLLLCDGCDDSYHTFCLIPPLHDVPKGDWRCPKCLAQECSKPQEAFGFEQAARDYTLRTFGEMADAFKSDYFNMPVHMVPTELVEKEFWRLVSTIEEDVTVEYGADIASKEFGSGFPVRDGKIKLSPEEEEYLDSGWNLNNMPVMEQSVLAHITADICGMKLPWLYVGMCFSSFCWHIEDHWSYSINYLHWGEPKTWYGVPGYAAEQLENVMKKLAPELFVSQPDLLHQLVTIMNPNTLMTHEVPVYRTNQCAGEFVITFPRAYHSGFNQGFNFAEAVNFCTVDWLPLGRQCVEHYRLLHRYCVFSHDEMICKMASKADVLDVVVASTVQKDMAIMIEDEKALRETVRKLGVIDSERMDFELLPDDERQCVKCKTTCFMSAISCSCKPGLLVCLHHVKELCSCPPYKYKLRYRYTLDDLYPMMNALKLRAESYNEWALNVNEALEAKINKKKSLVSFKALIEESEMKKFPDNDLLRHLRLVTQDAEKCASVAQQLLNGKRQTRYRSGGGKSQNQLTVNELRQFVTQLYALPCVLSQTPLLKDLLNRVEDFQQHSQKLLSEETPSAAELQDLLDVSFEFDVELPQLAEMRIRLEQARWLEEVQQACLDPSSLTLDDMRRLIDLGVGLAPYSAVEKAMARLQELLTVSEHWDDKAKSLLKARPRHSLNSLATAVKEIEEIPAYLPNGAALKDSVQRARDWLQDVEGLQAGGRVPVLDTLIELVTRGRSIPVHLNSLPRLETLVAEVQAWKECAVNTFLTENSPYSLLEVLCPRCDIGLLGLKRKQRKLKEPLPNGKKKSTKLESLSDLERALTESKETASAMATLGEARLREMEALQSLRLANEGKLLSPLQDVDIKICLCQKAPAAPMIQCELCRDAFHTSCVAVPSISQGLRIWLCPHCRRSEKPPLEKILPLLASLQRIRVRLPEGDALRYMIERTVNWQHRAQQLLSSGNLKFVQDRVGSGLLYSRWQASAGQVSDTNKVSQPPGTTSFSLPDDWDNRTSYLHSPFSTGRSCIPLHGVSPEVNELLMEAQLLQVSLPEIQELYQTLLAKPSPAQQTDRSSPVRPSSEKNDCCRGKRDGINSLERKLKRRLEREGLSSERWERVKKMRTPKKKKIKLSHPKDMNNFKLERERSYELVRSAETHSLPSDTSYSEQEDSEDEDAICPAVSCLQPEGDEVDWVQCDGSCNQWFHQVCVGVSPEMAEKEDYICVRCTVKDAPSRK
Structure (SMILES),"activity, negative = inhibition [%]",outcome
NCC(CC(=O)O)c1ccc(Cl)cc1 (stereo not given),-13.8,–
Cc1ncc(CNC(=O)N(CCCl)N=O)c(N)n1,0.592,–
CC(CCc1ccccc1)NC(C)C(O)c1ccc(O)cc1 (stereo not given),-3.05,–
Nc1ccncc1,-3.57,–
CNCC(O)c1ccc(O)cc1 (stereo not given),-16.3,–
O=C1NCN(c2ccccc2)C12CCN(CC1COc3ccccc3O1)CC2 (stereo not given),-5.23,–
O=c1[nH]c2ccccc2n1CCCN1CCC(n2c(=O)[nH]c3cc(Cl)ccc32)CC1,-1.15,–
CCCC(C)(COC(N)=O)COC(=O)NC(C)C (stereo not given),1.45,–
c1ccc(C2CC2)c(OCC2=NCCN2)c1,-6.99,–
c1ccc2c(c1)OCC(C1=NCCN1)O2 (stereo not given),-22.7,–
CCCN1CCC[C@@H]2Cc3[nH]ncc3C[C@H]21,–,inactive
C[C@@H]1O[C@@H](O[C@H]2C[C@@H](O)[C@]3(CO)[C@H]4[C@H](O)C[C@]5(C)[C@@H](C6=CC(=O)OC6)CC[C@]5(O)[C@@H]4CC[C@]3(O)C2)[C@H](O)[C@H](O)[C@H]1O,-6.4,–
Fc1ccc(C(OCCN2CCN(CCCc3ccccc3)CC2)c2ccc(F)cc2)cc1,-11.6,–
CCCN1CCC[C@@H]2Cc3nc(N)ncc3C[C@H]21,-24.5,–
CCC1(C2=NCCN2)Cc2ccccc2O1 (stereo not given),-0.71,–
CC(=O)[C@H]1CC[C@H]2[C@@H]3CC[C@H]4C[C@](C)(O)CC[C@]4(C)[C@H]3CC[C@]12C,-3.98,–
CC(=O)[C@H]1CC[C@H]2[C@@H]3CC[C@H]4C[C@H](O)CC[C@]4(C)[C@H]3C(=O)C[C@]12C,-0.698,–
O=c1[nH]c2ccccc2n1C1CCN(CCCC(c2ccc(F)cc2)c2ccc(F)cc2)CC1,-20.6,–
CC(C)=CCOc1c2occc2cc2ccc(=O)oc12,-22.2,–
C[C@]12CCC(=O)C(O)=C1CC[C@@H]1[C@@H]2CC[C@]2(C)C(=O)CC[C@@H]12,-16.1,–
Cc1cccc(C)c1NC(=O)CN1CCCC1=O,-8.88,–
Cc1cccc(C)c1NC1=NCCCS1,-0.828,–
NN=C(N)N,–,inactive
CC(O)(CS(=O)(=O)c1ccc(F)cc1)C(=O)Nc1ccc(C#N)c(C(F)(F)F)c1 (stereo not given),-4.02,–
COc1ccc(C(CN(C)C)C2(O)CCCCC2)cc1 (stereo not given),-0.263,–
NCC1(CC(=O)O)CCCCC1,-4.08,–
NCC(O)c1ccc(O)cc1 (stereo not given),-6.03,–
COC[C@H]1OC(=O)c2coc3c2[C@@]1(C)C1=C(C3=O)C2CCC(=O)[C@@]2(C)C[C@H]1OC(C)=O (stereo not given in full),-12.5,–
C=C(C)[C@H]1Cc2c(ccc3c2O[C@@H]2COc4cc(OC)c(OC)cc4[C@@H]2C3=O)O1,-18.9,–
COc1ccccc1N1CCNCC1,-6.79,–
